Measurements as given in publication PMC5540273 (PLoS ONE, 2017).

Assays:
Conditions in all cases: concentration: 1 μM, replicates: in singlicate; n = 1
CSNK1G1 = tested on: CSNK1G1
CSNK1G2 = tested on: CSNK1G2
CSNK1G3 = tested on: CSNK1G3
CSNK2A1 = tested on: CSNK2A1
CSNK2A2 = tested on: CSNK2A2
CTK = tested on: T1, CTK
T1 construct: gene MATK

DAPK1 = tested on: DAPK1
DAPK2 = tested on: DAPK2
DAPK3 = tested on: DAPK3
DCAMKL1 = tested on: T2, DCAMKL1
T2 construct: gene DCLK1

DCAMKL2 = tested on: T3, DCAMKL2
T3 construct: gene DCLK2

DCAMKL3 = tested on: T4, DCAMKL3
T4 construct: gene DCLK3

DDR1 = tested on: DDR1
DDR2 = tested on: DDR2
DLK = tested on: T5, DLK
T5 construct: gene MAP3K12

DMPK2 = tested on: T6, DMPK2
T6 construct: gene CDC42BPG

DMPK = tested on: DMPK
DRAK1 = tested on: T7, DRAK1
T7 construct: gene STK17A

DRAK2 = tested on: T8, DRAK2
T8 construct: gene STK17B

DYRK1A = tested on: DYRK1A
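Note: KINOMEscan kinase panel screen.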

Structure (SMILES) | %Inh (CSNK1G1) [%] | %Inh (CSNK1G2) [%] | %Inh (CSNK1G3) [%] | %Inh (CSNK2A1) [%] | %Inh (CSNK2A2) [%] | %Inh (CTK) [%] | %Inh (DAPK1) [%] | %Inh (DAPK2) [%] | %Inh (DAPK3) [%] | %Inh (DCAMKL1) [%] | %Inh (DCAMKL2) [%] | %Inh (DCAMKL3) [%] | %Inh (DDR1) [%] | %Inh (DDR2) [%] | %Inh (DLK) [%] | %Inh (DMPK2) [%] | %Inh (DMPK) [%] | %Inh (DRAK1) [%] | %Inh (DRAK2) [%] | %Inh (DYRK1A) [%]
Cc1ccc(F)c(C(=O)Nc2cccc(-c3nn4ccccc4c3-c3ccnc(Nc4cccc(F)c4)n3)c2)c1F [GSK361061] | 10 | 12 | 27 | 20 | 10 | 27 | 0 | 10 | 14 | 0 | 13 | 70 | 100 | 87 | 7 | 85 | 13 | 0 | 0 | 11
COc1cc2c(cc1OCCN1CCNCC1)ncc1c3ccc(C#N)cc3[nH]c21 | 0 | 0 | 4 | 63 | 92.4 | 15 | 14 | 4 | 4 | 38 | 3 | 4 | 0 | 1 | 85 | 0 | 5 | 99.5 | 99.6 | 93.1
CN(C)S(=O)(=O)c1cc(-c2ccc3nccc(-c4cccc(S(N)(=O)=O)c4)c3c2)cnc1N [GSK1669921] | 22 | 0 | 33 | 11 | 4 | 12 | 0 | 8 | 3 | 28 | 6 | 0 | 100 | 5 | 0 | 0 | 10 | 0 | 0 | 37
CN1CCN(CCCNc2nccc(-c3c(-c4ccc(F)cc4)nn4cc(C(F)(F)F)ccc34)n2)CC1 [GW621581] | 0 | 0 | 16 | 0 | 0 | 0 | 0 | 0 | 100 | 0 | 0 | 25 | 100 | 81 | 16 | 0 | 0 | 33 | 0 | 5
COc1cccc(NC(=O)NC2CCN(c3ccnc(Nc4cc(OC)c(OC)c(OC)c4)n3)C2)c1 (stereo not drawn) [GSK1379763] | 0 | 0 | 14 | 12 | 7 | 0 | 5 | 0 | 17 | 0 | 0 | 0 | 22 | 24 | 46 | 27 | 0 | 0 | 0 | 0
CN(C)Cc1ccc(-c2ccc3c(Nc4ccc(Oc5ccccn5)cc4)ccnc3c2)o1 [GW567148] | 0 | 0 | 0 | 0 | 0 | 16 | 0 | 0 | 0 | 14 | 0 | 0 | 38 | 45 | 69 | 0 | 0 | 4 | 0 | 13
Cc1cccc(NC(=O)Nc2ccc(Oc3ncnc4ccn(C)c34)cc2)c1 | 0 | 10 | 5 | 0 | 0 | 0 | 0 | 0 | 0 | 45 | 0 | 0 | 99.3 | 98.7 | 0 | 0 | 0 | 0 | 0 | 0
Cc1occc1-c1ncc(OC[C@@H](N)Cc2c[nH]c3ccccc23)cc1-c1ccc2[nH]nc(C)c2c1.O=C(O)C(F)(F)F [GSK682037] | 76 | 95.5 | 93.7 | 0 | 8 | 0 | 0 | 0 | 2 | 10 | 14 | 0 | 0 | 5 | 1 | 67 | 95 | 0 | 0 | 15
Cc1ccc(C(=O)N2CC[C@@H](O)C2)cc1-n1c(C)cc(OCc2ccc(F)cc2F)c(Br)c1=O | 0 | 0 | 0 | 0 | 0 | 0 | 3 | 0 | 7 | 40 | 0 | 0 | 99 | 94.6 | 0 | 0 | 0 | 0 | 0 | 0
